According to the supplement of paper PMC11732987, “Enantioselective OTUD7B fragment discovery through chemoproteomics screening and high-throughput optimisation” (Communications Chemistry, 2025):

Legend:
Experiment in all cases: log2 ratio of Biotin-Ahx-Ub-VS probe labelling (fragment/DMSO); higher = less target engagement (more negative = stronger competition), active = hit call of the paper (q ≤ 0.05, log2 ratio ≤ -1)
Details in all cases: compound concentration: 200 uM; treatment time: 3 h
USP34 = USP34 (UniProt Q70CQ2)
Summary of the method: (§1)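 Using Biotin-Ahx-Ub-VS at 0.5 µM final for 1 h, DUBs were labelled in HEK293T lysate (495 µg per sample) that had first been treated in triplicate with fragment at 200 µM or vehicle for 3 h. NeutrAvidin enrichment, LysC and trypsin digestion and diaPASEF LC-MS/MS followed. Spectronaut label-free quantities were global-median-normalised. Values are average log2 fragment/vehicle ratios by unpaired t-test, using proteins with ≥2 unique peptides.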

USP36 = target: T1, USP36 (UniProt Q9P275)
T1 sequence (whole entry): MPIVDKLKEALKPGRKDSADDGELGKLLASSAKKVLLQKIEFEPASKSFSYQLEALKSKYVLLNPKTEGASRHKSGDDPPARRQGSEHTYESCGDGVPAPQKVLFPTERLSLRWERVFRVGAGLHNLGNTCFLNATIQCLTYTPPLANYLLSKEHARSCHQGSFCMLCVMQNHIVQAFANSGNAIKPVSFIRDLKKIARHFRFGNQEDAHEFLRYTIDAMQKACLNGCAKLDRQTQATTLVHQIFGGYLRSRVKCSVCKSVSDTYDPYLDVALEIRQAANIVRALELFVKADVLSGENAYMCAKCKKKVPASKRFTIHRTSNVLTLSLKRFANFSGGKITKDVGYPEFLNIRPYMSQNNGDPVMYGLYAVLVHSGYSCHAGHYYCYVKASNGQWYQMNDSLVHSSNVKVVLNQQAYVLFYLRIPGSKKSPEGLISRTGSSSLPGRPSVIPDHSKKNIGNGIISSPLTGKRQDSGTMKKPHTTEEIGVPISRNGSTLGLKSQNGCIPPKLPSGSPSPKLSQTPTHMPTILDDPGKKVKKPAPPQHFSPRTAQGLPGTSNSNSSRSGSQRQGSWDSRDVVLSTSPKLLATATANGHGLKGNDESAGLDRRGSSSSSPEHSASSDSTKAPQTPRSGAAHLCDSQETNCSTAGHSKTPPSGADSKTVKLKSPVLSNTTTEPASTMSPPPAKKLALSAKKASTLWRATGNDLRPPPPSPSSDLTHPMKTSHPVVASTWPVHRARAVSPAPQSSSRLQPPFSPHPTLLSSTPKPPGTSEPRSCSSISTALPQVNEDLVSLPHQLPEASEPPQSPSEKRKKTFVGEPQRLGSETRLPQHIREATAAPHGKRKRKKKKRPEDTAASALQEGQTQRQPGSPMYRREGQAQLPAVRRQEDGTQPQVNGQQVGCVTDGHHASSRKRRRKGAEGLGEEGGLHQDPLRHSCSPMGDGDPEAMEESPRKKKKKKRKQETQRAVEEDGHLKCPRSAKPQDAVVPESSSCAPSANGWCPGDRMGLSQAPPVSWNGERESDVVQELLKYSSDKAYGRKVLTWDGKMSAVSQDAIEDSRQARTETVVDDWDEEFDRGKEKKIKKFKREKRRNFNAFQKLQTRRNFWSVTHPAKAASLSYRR
Summary of the method: as §1

USP38 = target: T2, USP38 (UniProt Q8NB14)
T2 sequence (whole entry): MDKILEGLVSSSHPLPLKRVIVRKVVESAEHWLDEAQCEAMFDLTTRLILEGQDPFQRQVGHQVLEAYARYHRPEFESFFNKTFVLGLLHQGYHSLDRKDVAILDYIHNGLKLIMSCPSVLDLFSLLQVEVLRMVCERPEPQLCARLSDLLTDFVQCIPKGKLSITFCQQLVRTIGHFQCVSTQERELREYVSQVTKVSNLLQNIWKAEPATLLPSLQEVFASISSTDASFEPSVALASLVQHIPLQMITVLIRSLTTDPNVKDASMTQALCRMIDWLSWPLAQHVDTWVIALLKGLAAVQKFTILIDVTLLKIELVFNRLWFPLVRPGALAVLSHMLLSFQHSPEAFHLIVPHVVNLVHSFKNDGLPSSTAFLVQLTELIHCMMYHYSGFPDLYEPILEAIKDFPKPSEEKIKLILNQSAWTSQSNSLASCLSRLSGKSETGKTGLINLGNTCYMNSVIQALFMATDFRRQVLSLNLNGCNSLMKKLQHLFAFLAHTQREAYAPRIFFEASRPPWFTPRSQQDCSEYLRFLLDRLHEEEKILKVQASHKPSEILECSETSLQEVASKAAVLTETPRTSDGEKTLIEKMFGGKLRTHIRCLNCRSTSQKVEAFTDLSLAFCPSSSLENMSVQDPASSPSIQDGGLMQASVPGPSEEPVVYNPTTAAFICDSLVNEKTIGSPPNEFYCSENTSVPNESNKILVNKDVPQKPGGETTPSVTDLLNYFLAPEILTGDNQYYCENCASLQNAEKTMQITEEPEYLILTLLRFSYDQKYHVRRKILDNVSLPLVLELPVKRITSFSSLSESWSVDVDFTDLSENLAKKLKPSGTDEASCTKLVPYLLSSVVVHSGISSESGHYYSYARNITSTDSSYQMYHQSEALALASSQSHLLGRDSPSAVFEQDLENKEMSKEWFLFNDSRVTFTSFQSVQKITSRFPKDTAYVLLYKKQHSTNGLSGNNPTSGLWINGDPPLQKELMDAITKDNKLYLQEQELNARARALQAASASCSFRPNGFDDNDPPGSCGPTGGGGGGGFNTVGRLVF
Summary of the method: as §1

USP39 = target: T3, USP39 (UniProt Q53GS9)
T3 sequence (whole entry): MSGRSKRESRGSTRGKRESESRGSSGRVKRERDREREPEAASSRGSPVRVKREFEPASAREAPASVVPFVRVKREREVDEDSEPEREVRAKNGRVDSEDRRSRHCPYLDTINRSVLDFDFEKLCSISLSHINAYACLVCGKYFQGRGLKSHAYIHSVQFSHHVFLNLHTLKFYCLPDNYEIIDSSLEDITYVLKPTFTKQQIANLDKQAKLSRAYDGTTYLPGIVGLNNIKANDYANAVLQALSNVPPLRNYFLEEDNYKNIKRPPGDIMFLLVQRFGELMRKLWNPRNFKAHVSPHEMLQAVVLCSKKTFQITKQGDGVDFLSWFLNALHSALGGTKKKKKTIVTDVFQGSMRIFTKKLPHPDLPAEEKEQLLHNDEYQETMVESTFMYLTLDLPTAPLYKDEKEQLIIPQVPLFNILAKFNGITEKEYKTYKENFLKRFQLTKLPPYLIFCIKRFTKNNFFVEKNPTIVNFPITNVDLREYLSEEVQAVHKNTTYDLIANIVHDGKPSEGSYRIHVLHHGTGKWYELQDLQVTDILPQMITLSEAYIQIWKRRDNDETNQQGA
Summary of the method: as §1

USP4 = target: T4, USP4 (UniProt Q13107)
T4 sequence (whole entry): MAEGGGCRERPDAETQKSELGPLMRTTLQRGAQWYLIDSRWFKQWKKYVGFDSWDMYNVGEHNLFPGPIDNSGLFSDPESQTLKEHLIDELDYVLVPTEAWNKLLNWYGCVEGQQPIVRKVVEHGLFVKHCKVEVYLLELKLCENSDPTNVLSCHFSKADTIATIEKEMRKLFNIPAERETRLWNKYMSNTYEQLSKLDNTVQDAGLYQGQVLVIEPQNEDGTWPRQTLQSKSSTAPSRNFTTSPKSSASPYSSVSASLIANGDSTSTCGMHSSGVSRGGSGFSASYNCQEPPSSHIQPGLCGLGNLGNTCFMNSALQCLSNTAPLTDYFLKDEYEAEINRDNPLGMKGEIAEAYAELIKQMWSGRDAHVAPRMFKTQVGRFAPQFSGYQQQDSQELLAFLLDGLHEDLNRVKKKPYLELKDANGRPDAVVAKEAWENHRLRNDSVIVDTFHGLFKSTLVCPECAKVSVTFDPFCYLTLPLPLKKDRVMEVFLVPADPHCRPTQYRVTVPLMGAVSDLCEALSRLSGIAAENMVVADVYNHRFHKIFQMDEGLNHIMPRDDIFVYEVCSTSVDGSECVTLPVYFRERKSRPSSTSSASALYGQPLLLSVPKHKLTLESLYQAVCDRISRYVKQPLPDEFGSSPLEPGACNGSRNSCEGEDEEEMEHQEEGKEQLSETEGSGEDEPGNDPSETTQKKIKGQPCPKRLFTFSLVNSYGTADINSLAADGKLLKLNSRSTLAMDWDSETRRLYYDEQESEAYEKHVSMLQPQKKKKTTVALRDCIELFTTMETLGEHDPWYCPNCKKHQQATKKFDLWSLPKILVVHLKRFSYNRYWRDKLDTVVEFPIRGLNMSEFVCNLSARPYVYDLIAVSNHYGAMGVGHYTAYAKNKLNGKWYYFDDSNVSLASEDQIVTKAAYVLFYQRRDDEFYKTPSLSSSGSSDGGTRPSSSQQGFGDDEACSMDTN
Summary of the method: as §1

Measured: log2 ratio of Biotin-Ahx-Ub-VS probe labelling

Sequence of USP34 (Q70CQ2 whole entry, the tested form may be a part): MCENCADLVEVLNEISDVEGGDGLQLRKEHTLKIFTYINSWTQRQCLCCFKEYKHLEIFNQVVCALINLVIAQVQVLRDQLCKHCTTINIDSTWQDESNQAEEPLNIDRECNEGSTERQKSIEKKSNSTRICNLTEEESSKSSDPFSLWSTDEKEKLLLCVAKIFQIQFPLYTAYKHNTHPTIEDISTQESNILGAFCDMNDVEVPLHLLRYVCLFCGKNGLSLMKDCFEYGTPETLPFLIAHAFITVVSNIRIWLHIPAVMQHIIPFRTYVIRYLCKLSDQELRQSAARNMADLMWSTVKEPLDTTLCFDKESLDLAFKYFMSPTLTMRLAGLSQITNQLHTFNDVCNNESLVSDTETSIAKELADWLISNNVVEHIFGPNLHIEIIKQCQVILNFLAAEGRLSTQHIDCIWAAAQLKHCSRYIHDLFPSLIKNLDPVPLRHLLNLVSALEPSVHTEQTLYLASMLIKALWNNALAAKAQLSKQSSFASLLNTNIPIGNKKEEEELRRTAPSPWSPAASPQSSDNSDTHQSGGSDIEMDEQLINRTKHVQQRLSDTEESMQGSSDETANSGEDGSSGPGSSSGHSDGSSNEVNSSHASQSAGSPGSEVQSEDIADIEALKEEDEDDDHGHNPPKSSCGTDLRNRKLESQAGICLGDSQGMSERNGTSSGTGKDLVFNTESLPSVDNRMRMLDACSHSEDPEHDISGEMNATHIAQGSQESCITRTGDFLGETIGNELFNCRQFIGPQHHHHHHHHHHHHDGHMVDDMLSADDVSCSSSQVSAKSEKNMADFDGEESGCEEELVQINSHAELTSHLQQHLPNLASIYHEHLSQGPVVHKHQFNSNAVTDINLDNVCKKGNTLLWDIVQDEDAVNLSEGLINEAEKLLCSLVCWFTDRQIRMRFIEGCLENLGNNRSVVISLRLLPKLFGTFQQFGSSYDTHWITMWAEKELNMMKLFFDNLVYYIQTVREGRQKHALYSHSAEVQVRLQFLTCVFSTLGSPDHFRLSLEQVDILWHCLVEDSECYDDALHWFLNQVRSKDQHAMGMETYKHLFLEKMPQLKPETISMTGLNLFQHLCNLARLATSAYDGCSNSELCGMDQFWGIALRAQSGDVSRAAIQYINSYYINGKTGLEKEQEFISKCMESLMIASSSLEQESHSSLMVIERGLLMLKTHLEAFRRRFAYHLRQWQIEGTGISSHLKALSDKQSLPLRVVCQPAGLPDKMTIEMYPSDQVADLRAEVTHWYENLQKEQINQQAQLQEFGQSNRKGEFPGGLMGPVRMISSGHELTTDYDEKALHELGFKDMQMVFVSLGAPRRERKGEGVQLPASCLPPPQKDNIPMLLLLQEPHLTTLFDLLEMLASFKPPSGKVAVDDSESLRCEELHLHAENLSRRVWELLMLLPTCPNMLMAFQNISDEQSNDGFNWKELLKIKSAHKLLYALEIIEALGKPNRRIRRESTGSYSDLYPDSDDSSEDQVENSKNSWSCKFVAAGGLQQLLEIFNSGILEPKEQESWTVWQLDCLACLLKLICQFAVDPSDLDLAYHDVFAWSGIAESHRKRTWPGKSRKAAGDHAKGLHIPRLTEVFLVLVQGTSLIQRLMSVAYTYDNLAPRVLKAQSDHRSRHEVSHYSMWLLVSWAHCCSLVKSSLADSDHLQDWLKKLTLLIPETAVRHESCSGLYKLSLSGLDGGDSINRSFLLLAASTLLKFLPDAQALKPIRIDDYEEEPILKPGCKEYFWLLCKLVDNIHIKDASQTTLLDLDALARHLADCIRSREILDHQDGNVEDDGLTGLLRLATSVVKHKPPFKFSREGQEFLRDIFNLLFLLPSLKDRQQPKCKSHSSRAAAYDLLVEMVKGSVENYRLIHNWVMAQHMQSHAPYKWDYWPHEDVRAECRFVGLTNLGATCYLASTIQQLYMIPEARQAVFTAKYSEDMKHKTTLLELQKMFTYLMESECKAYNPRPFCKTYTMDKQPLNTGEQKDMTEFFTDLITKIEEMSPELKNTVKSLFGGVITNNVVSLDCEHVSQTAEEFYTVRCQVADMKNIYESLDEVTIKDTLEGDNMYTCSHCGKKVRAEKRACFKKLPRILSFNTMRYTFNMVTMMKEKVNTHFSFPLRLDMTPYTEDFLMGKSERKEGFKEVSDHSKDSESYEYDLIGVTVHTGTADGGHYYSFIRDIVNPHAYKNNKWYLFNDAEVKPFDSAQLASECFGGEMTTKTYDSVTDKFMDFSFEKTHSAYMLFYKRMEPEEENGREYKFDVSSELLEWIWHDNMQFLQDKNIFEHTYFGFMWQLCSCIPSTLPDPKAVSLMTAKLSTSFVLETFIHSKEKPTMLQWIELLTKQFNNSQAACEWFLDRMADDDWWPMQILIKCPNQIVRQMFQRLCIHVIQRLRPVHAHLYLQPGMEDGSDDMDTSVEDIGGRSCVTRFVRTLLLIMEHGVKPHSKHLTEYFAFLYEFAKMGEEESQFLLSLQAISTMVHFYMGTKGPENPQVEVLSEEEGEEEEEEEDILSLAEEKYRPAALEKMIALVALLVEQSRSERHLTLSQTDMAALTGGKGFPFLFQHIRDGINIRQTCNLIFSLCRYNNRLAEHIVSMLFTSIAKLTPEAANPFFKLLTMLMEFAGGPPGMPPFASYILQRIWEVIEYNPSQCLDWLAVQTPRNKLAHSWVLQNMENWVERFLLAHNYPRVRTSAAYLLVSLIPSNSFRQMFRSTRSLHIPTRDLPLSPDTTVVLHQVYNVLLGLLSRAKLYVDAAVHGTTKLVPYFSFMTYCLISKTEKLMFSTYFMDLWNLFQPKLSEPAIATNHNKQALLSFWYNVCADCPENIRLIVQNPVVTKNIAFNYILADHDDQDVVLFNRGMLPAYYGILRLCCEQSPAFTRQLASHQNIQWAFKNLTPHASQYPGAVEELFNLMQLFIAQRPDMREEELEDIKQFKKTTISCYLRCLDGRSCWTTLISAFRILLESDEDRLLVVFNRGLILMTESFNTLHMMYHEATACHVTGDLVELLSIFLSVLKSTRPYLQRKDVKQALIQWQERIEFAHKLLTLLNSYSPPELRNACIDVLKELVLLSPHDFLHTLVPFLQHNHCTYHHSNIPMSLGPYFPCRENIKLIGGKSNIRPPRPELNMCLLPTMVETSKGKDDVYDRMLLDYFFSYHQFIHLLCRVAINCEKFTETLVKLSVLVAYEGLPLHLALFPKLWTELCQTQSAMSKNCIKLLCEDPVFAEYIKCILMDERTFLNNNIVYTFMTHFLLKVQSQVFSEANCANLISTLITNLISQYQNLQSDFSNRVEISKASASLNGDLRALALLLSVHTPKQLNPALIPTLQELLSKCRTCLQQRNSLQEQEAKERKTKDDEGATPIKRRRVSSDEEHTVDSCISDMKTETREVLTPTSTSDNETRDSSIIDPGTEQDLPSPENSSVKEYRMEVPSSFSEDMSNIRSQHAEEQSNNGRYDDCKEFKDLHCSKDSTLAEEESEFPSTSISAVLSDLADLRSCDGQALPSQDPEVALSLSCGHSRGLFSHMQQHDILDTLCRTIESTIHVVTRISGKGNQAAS

O=C(CCl)NC1(c2ccc3c(c2)OCCO3)CCCC1
inactive: USP34 -0.146 | USP36 -0.197 | USP38 -0.013 | USP39 0.277 | USP4 -0.0625
